40 compounds from ChEMBL document CHEMBL3988442, “University of Dundee, Small-Polar-MMV Screening Library” (2021) can be followed below.

One assay has as its target T1, Aspartate--tRNA(Asp/Asn) ligase (Mycobacterium tuberculosis (strain ATCC 25618 / H37Rv)) (UniProt P9WFW3). Note: in the data most compounds retested in dose-response had high values.
T1 sequence (whole entry): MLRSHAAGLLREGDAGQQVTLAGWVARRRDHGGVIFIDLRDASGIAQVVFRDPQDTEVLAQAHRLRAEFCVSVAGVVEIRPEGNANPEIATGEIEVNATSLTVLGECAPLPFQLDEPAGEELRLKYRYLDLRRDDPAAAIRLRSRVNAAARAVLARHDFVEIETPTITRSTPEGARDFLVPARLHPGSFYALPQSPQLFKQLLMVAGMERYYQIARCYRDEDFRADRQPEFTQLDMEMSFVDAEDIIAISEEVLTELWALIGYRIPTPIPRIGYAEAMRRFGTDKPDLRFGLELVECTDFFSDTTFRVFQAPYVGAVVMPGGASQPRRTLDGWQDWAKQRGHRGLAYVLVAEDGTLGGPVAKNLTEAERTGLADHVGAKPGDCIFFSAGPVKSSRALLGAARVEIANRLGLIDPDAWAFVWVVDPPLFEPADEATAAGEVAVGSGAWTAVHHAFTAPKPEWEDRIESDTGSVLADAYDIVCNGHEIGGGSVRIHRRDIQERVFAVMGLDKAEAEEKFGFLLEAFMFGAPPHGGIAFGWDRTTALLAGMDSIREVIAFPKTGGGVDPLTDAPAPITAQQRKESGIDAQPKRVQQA
In words: Assay for Asp RNA synthetase-1 from Mycobacterium tuberculosis. Particulars: 30 µM. Type of assay: functional. On the set-up: scale not given: direction of the effect not stated beside the values.
`CC(C)n1cc(C(=O)N2Cc3ccccc3OC3(CCOCC3)C2)cn1`: the Percent Effect was -1.29%.

Regarding `COc1ncccc1CNC(=O)NCCNC(=O)c1ccco1`, the Percent Effect is -10.1%.

For `CCNC(=O)c1ncn2c1CN(C)S(=O)(=O)c1ccccc1-2`, the Percent Effect was -3.46%.

Consider `Cc1ccc(N2CC[C@H]3OCC[C@@]3(C(=O)NC(C)C)C2)nn1`, for which the Percent Effect was -2.66%.

As for `O=C(CCC1CCCO1)NCc1ccnc(-n2cccn2)c1` (stereo not given), the Percent Effect turned out to be 7.84%.

As for `COc1cccc(CNCCc2cc(F)cc3c2OCOC3)c1`, the Percent Effect was -4.9%.

`COc1ccc(CN2CCCC2Cn2nc(C)nc2C)cc1F` (stereo not given): the Percent Effect was -1.56%.

In the case of `CS(=O)(=O)NC1CCc2c(ccc(=O)n2CC2CC2)C1` (stereo not given), the Percent Effect is 2.4%.

Regarding `Cn1cccc1C(=O)N1CC[C@H]2C[C@@H](c3ccncn3)O[C@@H]2C1`, the Percent Effect is -6.89%.

As to `COc1ccccc1-c1noc(CN2CCCC2Cn2cccn2)n1` (stereo not given), the Percent Effect is -7.54%.

Regarding `Cn1ncc2c1CCCC2NCc1cnc(-c2ccccc2)nc1` (stereo not given), the Percent Effect is 8.81%.

Regarding `c1nc2c(c(C3CC3)n1)CCN(Cc1ccoc1)CC2`, the Percent Effect was found to be 2.3%.

In the case of `COCC(=O)N(C)Cc1cccc(Cl)c1`, the Percent Effect was -0.779%.

In the case of `COCc1cc(O)nc(C2CCCN(Cc3cc(OC)ccc3F)C2)n1` (stereo not given), the Percent Effect is 1.71%.

Consider `O=C1CCCN1CC1CN(C(=O)CC2CCCC2)Cc2nccn2C1` (stereo not given), for which the Percent Effect came to 4.01%.

As to `Cc1cc(F)cc(S(=O)(=O)NCCCN2CCC(O)CC2)c1`, the Percent Effect was found to be 4.04%.

With `Cc1nn(C)c(C)c1C1CCCN1C(=O)c1ccc(NC2CC2)nc1` (stereo not given), the Percent Effect amounted to 2.27%.

For the compound `c1ccc(Cn2ccnc2CN2CCCC2c2noc(C3CC3)n2)cc1` (stereo not given), the Percent Effect stood at 6.6%.

In the case of `O=c1c2ccccc2nc2n1CCN(Cc1cccs1)CC2`, the Percent Effect stood at 1.35%.

Regarding `O=C(NCCS(=O)(=O)N1CCc2ccccc21)c1c(O)cc(F)cc1F`, the Percent Effect is -2.88%.

As for `CC(C)c1nnc(CN2CCCC2Cn2cncn2)o1` (stereo not given), the Percent Effect was -1.37%.

On to `CC1CCc2nc(O)c(C(=O)NCc3cccc(F)c3)cc2C1` (stereo not given), for which the Percent Effect stood at 1.04%.

As to `COc1cc(/C=C/c2ncc(C(=O)O)s2)cc(Cl)c1O`, the Percent Effect is -0.0437%.

Take `CCC(CNC(=O)c1ccc(Br)o1)N1CCc2ccccc2C1` (stereo not given): the Percent Effect is 1.73%.

Consider `Cc1nn(C)c(C)c1C(=O)N1CCOCC1CC(=O)c1ccco1` (stereo not given), for which the Percent Effect stood at 1.17%.

With `CC(=O)N1CCN(C(=O)C2SCCc3sccc32)CC1` (stereo not given), the Percent Effect is -0.324%.

For the compound `CN(Cc1ccsc1)C(=O)Nc1ccc(S(=O)(=O)N(C)C)cc1`, the Percent Effect worked out at 0.428%.

With `O=C(NCc1cccnc1)C1=NN(c2ccccc2)C(=O)CN1`, the Percent Effect came out at 14.8%.

In the case of `NCCn1nc(C2CCN(Cc3ccc(Cl)c(Cl)c3)C2)c2nccnc21` (stereo not given), the Percent Effect was -4%.

As to `CC(C)Oc1cccc(CNC(=O)NC(C)(C(=O)O)c2ccco2)c1` (stereo not given), the Percent Effect was 1.32%.

Regarding `COc1ncccc1NC(=O)NC1CCOc2ccccc21` (stereo not given), the Percent Effect was -3.76%.

Regarding `O=C(Nc1cn[nH]c1)c1ccc(O)nc1`, the Percent Effect is -1.37%.

Regarding `CN(C)C(=O)N1C[C@H]2CCC[C@@]2(COc2ccccn2)C1`, the Percent Effect turned out to be 3.31%.

For the compound `CCn1cc(NC(=O)NCc2ccc3c(c2)OCCO3)cn1`, the Percent Effect was 1.48%.

For `CN(C)c1ccccc1C(=O)N1C[C@@H](CN2CCCCC2)[C@@H](CO)C1`, the Percent Effect was -5.26%.

`O=c1[nH][nH]cc1-c1ccnc(NCCN2CCCC2)n1`: the Percent Effect is 5.51%.

As to `CC(=O)N1CCN(C)CC(COCc2ccccc2)C1` (stereo not given), the Percent Effect is -1.62%.

For the compound `Cc1cc(C)c(CNC(=O)NCC(O)c2cccc(F)c2)c(=O)[nH]1` (stereo not given), the Percent Effect stood at 2.36%.

As to `CS(=O)(=O)N1CCC(C(=O)NC(Cc2ccsc2)c2ccccn2)CC1` (stereo not given), the Percent Effect is -1.32%.

For the compound `O=C(c1ccco1)N1CC[C@H]2[C@H]1CCN2CC1CCOCC1`, the Percent Effect was found to be 1.99%.

Another assay addresses Shiga toxin 2 (Escherichia coli O157:H7) (UniProt P09385+P09386). In words: E. coli 0.157:H7 Shiga Toxin SOP - stx2 screening assay. On the set-up: scale not given: direction of the effect not stated beside the values. Particulars: 30 µM. Type of assay: functional.
As for `CC(C)n1cc(C(=O)N2Cc3ccccc3OC3(CCOCC3)C2)cn1`, the Percent Effect was -21.7%.

As to `COc1ncccc1CNC(=O)NCCNC(=O)c1ccco1`, the Percent Effect was -25%.

Consider `CCNC(=O)c1ncn2c1CN(C)S(=O)(=O)c1ccccc1-2`, for which the Percent Effect was -5.52%.

In the case of `Cc1ccc(N2CC[C@H]3OCC[C@@]3(C(=O)NC(C)C)C2)nn1`, the Percent Effect was determined as 7.17%.

Consider `O=C(CCC1CCCO1)NCc1ccnc(-n2cccn2)c1` (stereo not given), for which the Percent Effect is 21.6%.

Turning to `COc1cccc(CNCCc2cc(F)cc3c2OCOC3)c1`, the Percent Effect was -27.3%.

Consider `COc1ccc(CN2CCCC2Cn2nc(C)nc2C)cc1F` (stereo not given), for which the Percent Effect was -0.778%.

Take `CS(=O)(=O)NC1CCc2c(ccc(=O)n2CC2CC2)C1` (stereo not given): the Percent Effect was -5.71%.

For the compound `Cn1cccc1C(=O)N1CC[C@H]2C[C@@H](c3ccncn3)O[C@@H]2C1`, the Percent Effect amounted to 7.29%.

`COc1ccccc1-c1noc(CN2CCCC2Cn2cccn2)n1` (stereo not given): the Percent Effect amounted to 21.6%.

Consider `Cn1ncc2c1CCCC2NCc1cnc(-c2ccccc2)nc1` (stereo not given), for which the Percent Effect was -1.99%.

For `c1nc2c(c(C3CC3)n1)CCN(Cc1ccoc1)CC2`, the Percent Effect is -14.5%.

Regarding `COCC(=O)N(C)Cc1cccc(Cl)c1`, the Percent Effect is -8.03%.

Regarding `COCc1cc(O)nc(C2CCCN(Cc3cc(OC)ccc3F)C2)n1` (stereo not given), the Percent Effect was found to be 17.7%.

For `O=C1CCCN1CC1CN(C(=O)CC2CCCC2)Cc2nccn2C1` (stereo not given), the Percent Effect is -4.12%.

As for `Cc1cc(F)cc(S(=O)(=O)NCCCN2CCC(O)CC2)c1`, the Percent Effect is -67.2%.

In the case of `Cc1nn(C)c(C)c1C1CCCN1C(=O)c1ccc(NC2CC2)nc1` (stereo not given), the Percent Effect was -36.7%.

In the case of `c1ccc(Cn2ccnc2CN2CCCC2c2noc(C3CC3)n2)cc1` (stereo not given), the Percent Effect was -32.8%.

As to `O=c1c2ccccc2nc2n1CCN(Cc1cccs1)CC2`, the Percent Effect worked out at 12%.

`O=C(NCCS(=O)(=O)N1CCc2ccccc21)c1c(O)cc(F)cc1F`: the Percent Effect is 23%.

Turning to `CC(C)c1nnc(CN2CCCC2Cn2cncn2)o1` (stereo not given), the Percent Effect is -22.4%.

For `CC1CCc2nc(O)c(C(=O)NCc3cccc(F)c3)cc2C1` (stereo not given), the Percent Effect is -8.04%.

Turning to `COc1cc(/C=C/c2ncc(C(=O)O)s2)cc(Cl)c1O`, the Percent Effect was -52.2%.

In the case of `CCC(CNC(=O)c1ccc(Br)o1)N1CCc2ccccc2C1` (stereo not given), the Percent Effect is 8.06%.

Regarding `Cc1nn(C)c(C)c1C(=O)N1CCOCC1CC(=O)c1ccco1` (stereo not given), the Percent Effect was -5.88%.

Regarding `CC(=O)N1CCN(C(=O)C2SCCc3sccc32)CC1` (stereo not given), the Percent Effect was -46%.

In the case of `CN(Cc1ccsc1)C(=O)Nc1ccc(S(=O)(=O)N(C)C)cc1`, the Percent Effect is -3.75%.

Regarding `O=C(NCc1cccnc1)C1=NN(c2ccccc2)C(=O)CN1`, the Percent Effect was -1.16%.

`NCCn1nc(C2CCN(Cc3ccc(Cl)c(Cl)c3)C2)c2nccnc21` (stereo not given): the Percent Effect is -105%.

Take `CC(C)Oc1cccc(CNC(=O)NC(C)(C(=O)O)c2ccco2)c1` (stereo not given): the Percent Effect came out at 25.1%.

As to `COc1ncccc1NC(=O)NC1CCOc2ccccc21` (stereo not given), the Percent Effect was -5.5%.

On to `O=C(Nc1cn[nH]c1)c1ccc(O)nc1`, for which the Percent Effect was 30.3%.

Turning to `CN(C)C(=O)N1C[C@H]2CCC[C@@]2(COc2ccccn2)C1`, the Percent Effect is 10.3%.

For `CCn1cc(NC(=O)NCc2ccc3c(c2)OCCO3)cn1`, the Percent Effect was -43.3%.

With `CN(C)c1ccccc1C(=O)N1C[C@@H](CN2CCCCC2)[C@@H](CO)C1`, the Percent Effect came to 17.7%.

`O=c1[nH][nH]cc1-c1ccnc(NCCN2CCCC2)n1`: the Percent Effect was -68.3%.

Turning to `CC(=O)N1CCN(C)CC(COCc2ccccc2)C1` (stereo not given), the Percent Effect is -22.4%.

Take `Cc1cc(C)c(CNC(=O)NCC(O)c2cccc(F)c2)c(=O)[nH]1` (stereo not given): the Percent Effect came out at 28.2%.

As for `CS(=O)(=O)N1CCC(C(=O)NC(Cc2ccsc2)c2ccccn2)CC1` (stereo not given), the Percent Effect came out at 14.7%.

In the case of `O=C(c1ccco1)N1CC[C@H]2[C@H]1CCN2CC1CCOCC1`, the Percent Effect is -28%.
